# Test results from PubChem BioAssay (EPA / NIEHS).
# Active and inactive are the calls of the source. Rule for the calls: active = hit-call score of the fitted dose curve at least 0.9, where 1 is the maximum; inactive = score below 0.9. Peptide text beside a SMILES is read from it.
# Assay: ATG_M_61_CIS: Attagene CIS-FACTORIAL HepG2 Assay for M61 Transcription Factor (Internal Marker) (AID 2282937)
# Conditions: HepG2 Attagene CIS-FACTORIAL M61 internal marker reporter; actives raise or lower the signal
# Procedure: ATG_CIS is a cell-based, multiplexed-readout assay that uses HepG2, a human liver cell line, with measurements taken at 24 hours after chemical dosing in a 24-well plate.ATG_M_61_CIS is one of 52 assay component(s) measured or calculated from the ATG_CIS assay. It is designed to make measurements of mRNA induction, a form of inducible reporter, as detected with fluorescence intensity signals by Reverse transcription polymerase chain reaction (RT-PCR) and Capillary electrophoresis technology.Data from the assay component ATG_M_61_CIS was analyzed into 1 assay endpoint. This assay endpoint, ATG_M_61_CIS, was analyzed with bidirectional fitting relative to DMSO as the negative control and baseline of activity. Using a type of inducible reporter, measures of mRNA for gain or loss-of-signal activity can be used to understand the background control at the transcription factor-level as they relate to the gene . Furthermore, this assay endpoint can be referred to as a secondary readout, because this assay has produced multiple assay endpoints where this one serves a background control function. To generalize the intended target to other relatable targets, this assay endpoint is annotated to the background measurement intended target family, where the subfamily is internal marker.
# Human liver HepG2 cells are transiently transfected with multiple reporter transcription units (MRTUs) in 6-well plates using FuGene 6 reagent (Roche; 3 ml FuGene/1 mg DNA). The MRTU constructs are regulated by a cis-regulating element (promoter). […] A major difference between the CIS and TRANS system is that in CIS activities of endogenous TFs are measured, whereas the TRANS assay evaluates changes in activities of exogenous, chimeric NR-Gal4 proteins. […] At the end of 24 hour incubation, total RNA was isolated using TriZol reagent (Invitrogen). The isolated RNA is then reverse-transcribed using oligo(dT) primer and Mo-MLV reverse transcriptase (Invitrogen) with DNAse I (Ambion) treatment for 30 min. The one-tenth of the produced cDNA was amplified by PCR using Taq DNA polymerase (Invitrogen) and two reporter sequence-specific primers. The PCR products were fluorescently labeled by primer extension with 6-arboxyfluorescein (6-FAM) 5'-labeled reporter sequence-specific primer (2 min at 95 C, 20 s at 68 C and 10 min at 72 C) and these products were digested with 5U of HpaI (New England Biolabs) for 2h at 37 C. The fragments were purified using Qiaquick PCR columns (Qiagen), analyzed on an ABI 3130xL genetic analyzer (Applied Biosystems) with peak positions identified by using a set of X-rhodamine (ROX)-labeled MapMarker1000 molecular weight standards (BioVentures). The raw capillary electrophoresis data was processed using Attagraph software (Attagene).
SMILES,outcome,AC50
CCCCNS(=O)(=O)c1ccccc1,inactive,
CC(C)(C)C1CCC(=O)CC1,inactive,
Clc1cccnc1,inactive,
C=CC(=O)O[C@H]1C[C@@H]2CC[C@@]1(C)C2(C)C,inactive,
CCCCCCCCCCCC(C)=O,inactive,
CCCC=C(C=O)CC,inactive,
O=C(O)c1ccc2c(c1)C(=O)OC2=O,inactive,
C/C=C/C=C/CCCCCCCO,inactive,
C=CC(=O)OCCCCCCCC(C)C,inactive,
CC1=C(O)C(=O)C(C)O1 (stereo not given),inactive,
CCCCCCCCCCCCCC(=O)OC(C)C,inactive,
CCOC(=O)/C=C\C(=O)OCC,inactive,
CCCCCCCCCCCCCCCCCCOS(=O)(=O)O,,54.7 µM (active)
CC(C)(C)NC(=O)[C@H]1CC[C@H]2[C@@H]3CC[C@H]4NC(=O)C=C[C@]4(C)[C@H]3CC[C@]12C,inactive,
CCCCOCCOC(=O)COc1ccc(Cl)cc1Cl,inactive,
CCCCOC(=O)C(C)CC (stereo not given),inactive,
CC(=O)OCCc1ccccc1,inactive,
CC1(C)CCC[C@]2(C)[C@H]3CC(=O)O[C@]3(C)CC[C@@H]12,inactive,
CC(=O)OCC=C(C)C,inactive,
CCC(C)N (stereo not given),inactive,

SMILES,outcome,AC50
CN1CCN(C)CC1,inactive,
CC1(C)[C@@H]2CC[C@@]1(C)C(=O)C2,inactive,
CC(C)OC(=O)c1ccccc1,inactive,
COC(=O)[C@H](Cc1ccccc1)NC(=O)[C@@H](N)CC(=O)O (H-Asp-Phe-OMe),inactive,
C=CC(=O)NCOCCCC,inactive,
CCCc1ccc(O)c(OC)c1,inactive,
CC(=O)C(C)C,inactive,
CCCCOC(=O)CCC(C)=O,inactive,
CC=CC(=O)OCC(C)C,inactive,
[Cl][Eu]([Cl])[Cl],inactive,
C=C(C)C(=O)OCC(O)COc1ccc(C(C)(C)c2ccc(OCC(O)COC(=O)C(=C)C)cc2)cc1 (stereo not given),inactive,
CCCCCCOc1ccc(N)cc1,inactive,
Cc1noc(NS(=O)(=O)c2ccc(N)cc2)c1C,inactive,
Nc1ccnc(=O)[nH]1,inactive,
O=c1c(O)c(-c2ccc(O)cc2O)oc2cc(O)cc(O)c12,inactive,
COc1cc(C)ccc1O,inactive,
COC(=O)C=Cc1ccccc1,inactive,
CCCCCCCCCCCCCc1ccccc1,inactive,
C=CC(=O)OCCCCCCOC(=O)C=C,inactive,
COc1cc(O)c(C(=O)c2ccccc2)cc1S(=O)(=O)O,inactive,
